High-throughput results: PubChem BioAssay, several laboratories
Only some compounds are listed: those with a hit (about 3% of all), similar ones and a draw of the others.
IEC-6 tox = IEC-6 cytotoxicity, counter-screen for KLF5 inhibitors. luminescence viability. 290,000 compounds, 0.78% hits. inhibition, % at 5 µM; in the data active means inhibition above about 22%
aSyn UTR inh = MLPCN primary screen, SNCA 5' untranslated region. alpha-synuclein 5'UTR reporter, inhibitor activity. inhibition, % (tested at 7.5 µM). 300,000 compounds, 0.82% hits; in the data active means inhibition above about 60%;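 further: H4 neuroglioblastoma cells stably carrying SNCA 5'UTR luciferase fusion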
CSC inhib = blocks cancer stem cells; cancer stem cell-like cells viability, luminescence; inhibition, % at 7.5 µM; 300,000 compounds, 1.1% hits; AID 2717; in the data active means inhibition above about 75%; tested in HMLE shEcad cells
SKKanGAS inh = inhibitors of SKKanGAS S. pyogenes growth in kanamycin (SK-promoter or general growth effect); inhibition, % at 7.5 µM; AID 1662; 300,000 compounds, 1.3% hits; BacTiter-Glo, 6 h;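 active means mean replicate score, as percent of positive control median, at least 50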;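 further: strain carries kanamycin resistance gene driven by streptokinase promoter and grows in 40 µg/ml kanamycin; loss of luminescence reflects streptokinase promoter inhibition or plain growth inhibition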
KLF5 inhibitor = suppresses KLF5 promoter-driven expression | 290,000 compounds, 0.23% hits | DLD-1 KLF5 promoter-luciferase reporter, luminescence | inhibition, % at 5 µM;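 active means inhibition above a per-plate limit of that plate's mean compound inhibition plus 3 SD, cut at about 60% in these data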;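 further: higher means less KLF5 promoter-driven luciferase light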
A number is an active result.

C#CCOCCOCCOCCNc1nc(N2CCN(C(=O)CCCCCCCCCCNC(=O)[C@H](CCC(=O)O)n3cc(CCCCCN)nn3)CC2)nc(N2CCN(C(=O)CCCCCCCCCCNC(=O)[C@@H]([C@H](C)O)n3cc(C)nn3)CC2)n1 was read as CSC inhib inactive.
For CCOC(=O)C1(C)NC(c2ccco2)C2C(=O)N(CC)C(=O)C21 (centres undefined) the results were IEC-6 tox inactive, aSyn UTR inh inactive, CSC inhib inactive, SKKanGAS inh inactive and KLF5 inhibitor inactive.
Screening Oc1ccccc1-c1cc(-c2cccc(F)c2)n[nH]1 returned IEC-6 tox inactive, aSyn UTR inh inactive, CSC inhib inactive, SKKanGAS inh inactive and KLF5 inhibitor inactive.
Screening Cc1c(C(=O)O)[nH]c2c1C(=O)CC(c1ccc(C(C)(C)C)cc1)C2 (centres undefined) returned IEC-6 tox inactive, aSyn UTR inh inactive, CSC inhib inactive, SKKanGAS inh inactive and KLF5 inhibitor inactive.
Screening COc1ccc(C2CC(=O)c3cnc(N4CCN(Cc5ccccc5)CC4)nc3C2)cc1 (centres undefined) returned IEC-6 tox inactive, aSyn UTR inh inactive, CSC inhib inactive, SKKanGAS inh 56 and KLF5 inhibitor inactive.
CCCCN(C(=O)c1cc2c(s1)CCC2)c1c(N)n(CCCC)c(=O)[nH]c1=O was read as aSyn UTR inh inactive, CSC inhib inactive and SKKanGAS inh inactive.
Screening O=C(O)c1ccc(C=C(c2nc3ccccc3s2)c2nc3ccccc3s2)cc1 returned IEC-6 tox inactive, aSyn UTR inh inactive, CSC inhib 82, SKKanGAS inh inactive and KLF5 inhibitor inactive.
For COc1ccc(SCCC(=O)NCc2ccncc2)cc1 the results were IEC-6 tox inactive, aSyn UTR inh inactive, CSC inhib inactive, SKKanGAS inh inactive and KLF5 inhibitor inactive.
`CC(C)[C@H](NC(=O)c1c(F)cccc1F)C(=O)Nc1cccc(Br)c1` gave IEC-6 tox inactive, aSyn UTR inh inactive, CSC inhib inactive, SKKanGAS inh inactive and KLF5 inhibitor inactive.
Screening COc1cnc(-c2ccccn2)nc1N(C)C returned IEC-6 tox inactive, aSyn UTR inh 98.7, CSC inhib inactive, SKKanGAS inh inactive and KLF5 inhibitor inactive.
For COc1ccc(C(=O)N2CCc3cc4c(cc3C2C)OCCCO4)cc1 (centres undefined) the results were IEC-6 tox inactive, aSyn UTR inh inactive, CSC inhib inactive, SKKanGAS inh inactive and KLF5 inhibitor inactive.
For C=C(C)COc1ccc(-c2ncncc2Oc2ccc(OC)cc2)c(O)c1 the results were IEC-6 tox inactive, aSyn UTR inh inactive, CSC inhib inactive, SKKanGAS inh 55.3 and KLF5 inhibitor inactive.
For CCCCNc1c(-c2cccc(SC3CCCCC3)c2)nc2ccc(Cl)cn12 the results were aSyn UTR inh inactive, CSC inhib inactive and SKKanGAS inh inactive.
`C=CCc1cccc(/C=N/NC(=O)CNc2ccccc2)c1O` gave IEC-6 tox inactive, aSyn UTR inh 73.9, CSC inhib inactive, SKKanGAS inh inactive and KLF5 inhibitor inactive.
`COc1ccc(-c2cc([C@H]3[C@H]4C=CC[C@@H](C)[C@@H]4C(=O)N3Cc3ccccc3)ccc2F)cc1` gave aSyn UTR inh inactive, CSC inhib 77 and SKKanGAS inh inactive.
Cc1cc(Cl)ccc1OCC(=O)N(Cc1ccco1)C1CCS(=O)(=O)C1 (centres undefined) was read as IEC-6 tox inactive, aSyn UTR inh inactive, CSC inhib inactive, SKKanGAS inh inactive and KLF5 inhibitor inactive.
For Cc1ccc(C(=O)Nc2ccccc2N2CCCCC2)o1 the results were IEC-6 tox inactive, aSyn UTR inh inactive, SKKanGAS inh inactive and KLF5 inhibitor inactive.
`O=C(NC(NC(=S)Nc1c(Cl)cccc1Cl)C(Cl)(Cl)Cl)OCc1ccccc1` (centres undefined) gave IEC-6 tox inactive, aSyn UTR inh inactive, CSC inhib inactive, SKKanGAS inh 76.8 and KLF5 inhibitor inactive.
For O=C(C[C@@H]1C/C=C\C[C@@H](Cc2ccc(F)cc2)C(=O)OC[C@@H](Cc2ccccc2)NC1=O)N[C@H](CO)Cc1ccccc1 the results were CSC inhib inactive.
For Nc1ccc(S(=O)(=O)c2ccccc2)nc1 the results were IEC-6 tox inactive, aSyn UTR inh inactive, CSC inhib inactive, SKKanGAS inh inactive and KLF5 inhibitor inactive.
Screening CC(=O)c1c(C)[nH]c(C(=O)Nc2cc(C)cc(C)c2)c1C returned IEC-6 tox inactive, aSyn UTR inh inactive, CSC inhib inactive, SKKanGAS inh inactive and KLF5 inhibitor inactive.
Screening C#CCOCCOCCOCCNc1nc(N2CCN(C(=O)CCCCCCCCCCNC(=O)[C@H](CCCCN)n3cc(C)nn3)CC2)nc(N2CCN(C(=O)CCCCCCCCCCNC(=O)[C@@H]([C@H](C)CC)n3cc(CCCCCN)nn3)CC2)n1 returned CSC inhib 168.
`Cc1sc(NC(=O)CSc2nnc(N)s2)c(C#N)c1C` gave IEC-6 tox inactive, aSyn UTR inh inactive, CSC inhib inactive, SKKanGAS inh inactive and KLF5 inhibitor inactive.
For CCOC(=O)N1CCN(C(=O)CN(C)S(=O)(=O)c2ccc(OCC)cc2)CC1 the results were IEC-6 tox inactive, aSyn UTR inh inactive, CSC inhib inactive, SKKanGAS inh inactive and KLF5 inhibitor inactive.
`CCCCNc1c(-c2ccc(OC)c(SC(C)CC)c2)nc2ccc(C)cn12` (centres undefined) gave CSC inhib 100.
For O=S(=O)(Nc1ccc(O)c(Sc2nc3ccccc3s2)c1)c1cccc2ccccc12 the results were IEC-6 tox inactive, aSyn UTR inh inactive, CSC inhib 81, SKKanGAS inh 81 and KLF5 inhibitor inactive.
For Cc1ccc(NC(=O)c2nc[nH]c2C(=O)N[C@@H](C)c2ccccc2)cc1 the results were IEC-6 tox inactive, aSyn UTR inh inactive, CSC inhib inactive, SKKanGAS inh 66.1 and KLF5 inhibitor inactive.
Screening O=C(Nc1ccccc1)C1=C[C@H](c2ccc(Br)cc2)C[C@H](OCc2ccc(CO)cc2)O1 returned IEC-6 tox inactive, aSyn UTR inh inactive, CSC inhib inactive, SKKanGAS inh inactive and KLF5 inhibitor inactive.
For O=[N+]([O-])/C=C/c1c(OCc2ccccc2)ccc2ccccc12 the results were IEC-6 tox inactive, aSyn UTR inh inactive, CSC inhib inactive, SKKanGAS inh 70 and KLF5 inhibitor inactive.
`NC(=O)CC(NC(=O)c1ccc(Br)cc1)c1ccc(N2CCCCCC2)c([N+](=O)[O-])c1` (centres undefined) gave IEC-6 tox inactive, aSyn UTR inh inactive, CSC inhib 123, SKKanGAS inh inactive and KLF5 inhibitor inactive.
O=C(NC(Cc1c[nH]c2ccccc12)C(=O)OCC(=O)c1cccc2ccccc12)c1cccs1 (centres undefined) was read as IEC-6 tox inactive, aSyn UTR inh inactive, CSC inhib inactive, SKKanGAS inh inactive and KLF5 inhibitor inactive.
`NCCC1CCCC(CCN)N1` (centres undefined) gave CSC inhib inactive.
O=C(Nc1ccc(OCc2ccccc2)cc1)c1cccs1 was read as IEC-6 tox inactive, aSyn UTR inh inactive, CSC inhib 80, SKKanGAS inh inactive and KLF5 inhibitor inactive.
For CC1=NN(c2ccc(C)cc2)C(=O)/C1=C\C=C\c1ccccc1 the results were IEC-6 tox inactive, aSyn UTR inh inactive, CSC inhib 78, SKKanGAS inh inactive and KLF5 inhibitor inactive.
`CC1C/C(=N/Nc2nc3ccccc3[nH]2)CC(C)(C)C1` (centres undefined) gave IEC-6 tox inactive, aSyn UTR inh inactive, CSC inhib inactive, SKKanGAS inh 60 and KLF5 inhibitor inactive.
`Cc1cc(S(=O)(=O)c2ccc([N+](=O)[O-])cn2)ccc1Br` gave aSyn UTR inh inactive, CSC inhib 98 and SKKanGAS inh inactive.
